# Experimental data published in PubChem BioAssay (NCATS).
# Results filed as inconclusive are left out. A number with no mark means an inactive call. Activity calls are given as the source filed them. Calls come from the whole dose curve; as a rule, active = well fitted inhibition curve with a large enough effect; inconclusive = small, poorly fitted or top-dose-only effect; inactive = flat fitted curve, though single readings scatter.
# Tested on: CP185
# Experiment: qHTS profiling for inhibitors of Plasmodium falciparum proliferation (AID 504749); note: nearly all actives have a fitted effect of over 60% in size;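 for activity, negative = inhibition: 0% = DMSO vehicle and full inhibition = artemisinin control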
# Conditions: P. falciparum in erythrocytes, SYBR Green DNA, 72 h; series mostly up to 28.7 µM; activity, negative = inhibition: at the top concentration
# Method in brief: (§1)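 Three-day growth assay of blood-stage parasites in erythrocytes (0.3% parasitemia, 2.5% hematocrit) at 37 C, 5% CO2, quantified by SYBR Green DNA staining after overnight detergent lysis.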
# Potency is the fitted concentration of half-maximal effect.
Structure (SMILES),"activity, negative = inhibition",Potency
CN1CCN(C2Cc3ccccc3Sc3ccc(Cl)cc32)CC1 (stereo not given),-8.36%,–
Cc1cc2c(cc1S(N)(=O)=O)S(=O)(=O)CCC2,5.76% [at 12.8 µM],–
CCOc1nc2cccc(C(=O)O)c2n1Cc1ccc(-c2ccccc2-c2nn[nH]n2)cc1,-20.3%,–
NC1CCN(c2cccc(Cl)n2)CC1,-8.63%,–
CC(C(O)c1ccc(O)cc1)N1CCC(Cc2ccccc2)CC1 (stereo not given),–,8.91 µM (active)
CNC(=O)Oc1ccc2c(c1)[C@]1(C)CCN(C)[C@@H]1N2C,–,1.58 µM (active)
CCOC(CN1CCN(CC(C)C(=O)c2ccccc2)CC1)c1ccccc1 (stereo not given),-29.4%,–
CN1CCC[C@@H]1Cc1c[nH]c2ccc(CCS(=O)(=O)c3ccccc3)cc12,-28.2%,–
CC(C)(C)C(=O)C(Oc1ccc(Cl)cc1)n1ccnc1 (stereo not given),-29.6%,–
CCCc1c(OCCCCc2nn[nH]n2)ccc(C(C)=O)c1O,2.25%,–
CCCCN1CCCC[C@H]1C(=O)Nc1c(C)cccc1C,-20.1%,–
CN1CCCCC1CCN1c2ccccc2Sc2ccc(S(C)=O)cc21 (stereo not given),-26.4%,–
CC(CN1c2ccccc2Sc2ccccc21)N(C)C (stereo not given),2.62%,–
O=C1NS(=O)(=O)c2ccccc21,-1.15%,–
CNCCC(Oc1ccc(C(F)(F)F)cc1)c1ccccc1 (stereo not given),-29.7%,–
Cc1ccc2nc(N)[nH]c(=O)c2c1Sc1ccncc1,–,5.01 µM (active)
Cc1cc(N)c2ccccc2[n+]1CCCCCCCCCC[n+]1c(C)cc(N)c2ccccc21,–,0.316 µM (active)
[Cl][In]([Cl])[Cl],0.0514%,–
CCCCOc1cc(C(=O)OCCN(CC)CC)ccc1N,5.48% [at 12.8 µM],–
CN(C)CCN(Cc1ccccc1)c1ccccn1,-27.5%,–
Cc1c(O)cccc1C(=O)N[C@@H](CSc1ccccc1)[C@H](O)CN1C[C@H]2CCCC[C@H]2C[C@H]1C(=O)NC(C)(C)C,-19%,–
CNCCCC1c2ccccc2C=Cc2ccccc21,-26% [at 12.8 µM],–

# Tested on: CP191
# Experiment: as above
# Conditions: P. falciparum in erythrocytes, SYBR Green DNA, 72 h; series mostly up to 28.7 µM; activity, negative = inhibition: at the top concentration
# Method in brief: as §1
Structure (SMILES),"activity, negative = inhibition",Potency
CN1CCN(C2Cc3ccccc3Sc3ccc(Cl)cc32)CC1 (stereo not given),-16%,–
Cc1cc2c(cc1S(N)(=O)=O)S(=O)(=O)CCC2,3.64% [at 12.8 µM],–
CCOc1nc2cccc(C(=O)O)c2n1Cc1ccc(-c2ccccc2-c2nn[nH]n2)cc1,-21%,–
NC1CCN(c2cccc(Cl)n2)CC1,-0.119%,–
CC(C(O)c1ccc(O)cc1)N1CCC(Cc2ccccc2)CC1 (stereo not given),–,7.94 µM (active)
CNC(=O)Oc1ccc2c(c1)[C@]1(C)CCN(C)[C@@H]1N2C,–,2.24 µM (active)
CCOC(CN1CCN(CC(C)C(=O)c2ccccc2)CC1)c1ccccc1 (stereo not given),-13.3%,–
CN1CCC[C@@H]1Cc1c[nH]c2ccc(CCS(=O)(=O)c3ccccc3)cc12,–,5.01 µM (active)
CCCCN1CCCC[C@H]1C(=O)Nc1c(C)cccc1C,2.13%,–
Nc1ccc(S(=O)(=O)Nc2ccc(Cl)nn2)cc1,–,1.12 µM (active)
c1ccc(CN(CC2=NCCN2)c2ccccc2)cc1,-23.8%,–
CC(CN1c2ccccc2Sc2ccccc21)N(C)C (stereo not given),7.82%,–
O=C1NS(=O)(=O)c2ccccc21,2.74%,–
Cc1ccc2nc(N)[nH]c(=O)c2c1Sc1ccncc1,–,2.51 µM (active)
Cc1cc(N)c2ccccc2[n+]1CCCCCCCCCC[n+]1c(C)cc(N)c2ccccc21,–,0.0501 µM (active)
CCCCOc1cc(C(=O)OCCN(CC)CC)ccc1N,0.92% [at 12.8 µM],–
CN(C)CCN(Cc1ccccc1)c1ccccn1,-21.5%,–
OCCN1CCN(CCCN2c3ccccc3Sc3ccc(Cl)cc32)CC1,–,3.16 µM (active)
